Compound activity from PubChem BioAssay.
KCNH2 3.1 inh: qHTS for Inhibitors of KCHN2 3.1: Mutant qHTS; AID 720553, 2013; activity change, % (tested at about 1.8 µM); U2OS KCNH2 3.1, thallium flux FluxOr; stronger effect = lower value; 340,000 tested, 0.95% active; Potassium voltage-gated channel subfamily H member 2, brain isoform KCNH2 3.1 (human);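 active = maximum activity change below -70%; inconclusive = maximum activity change from -70% to -50%; inactive = maximum activity change above -50%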;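 note: thallium influx rate constant from kinetic fluorescence after stimulation buffer; % is set by controls: 0 for no effect and ±100 for the full control effect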
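We transduce U2OS cells with the mutant 3.1 virus, culture them overnight, load FluxOr with Red40 quencher for 45 min, then add stimulation buffer and read kinetically for 2 min to derive a normalized rate constant.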
ClpP mod: qHTS Assay for Activators of ClpP. purified B. subtilis ClpP, FRET peptide cleavage, 20 min. Potency, µM (top dose mostly 57.5 µM), inactives show at the top dose activity change, negative = active. 340,000 tested, 1.9% active; active = well fitted falling curve with a large enough effect; inconclusive = small, poorly fitted or top-dose-only effect; inactive = no such curve, though single readings can be large or run the other way; note: potency is the fitted concentration of half-maximal effect; the source files actives as falling curves though it sought activators and does not explain the sign; nearly all actives have a fitted effect of over 65% in size
Target sequence (P80244 whole entry, looked up): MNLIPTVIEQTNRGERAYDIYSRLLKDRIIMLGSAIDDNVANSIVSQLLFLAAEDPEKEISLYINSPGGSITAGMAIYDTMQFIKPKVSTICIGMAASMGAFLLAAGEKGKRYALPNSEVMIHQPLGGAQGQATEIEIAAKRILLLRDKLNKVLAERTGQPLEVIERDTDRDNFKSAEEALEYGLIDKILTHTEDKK
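ClpP 10 microg/mL final, pH 8 Tris/KCl buffer with BSA, glycerol, Tween-20; compound pinned in; FRET-FV substrate; RT 20 min; Ex320/Em430; ΔFRET vs ADEP 5.8 microM, DMSO, no enzyme.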
BCR signal inh: qHTS Assay to Find Inhibitors of Chronic Active B-Cell Receptor Signaling. Potency, µM (top dose mostly 46.1 µM), for the others: top-dose activity change, negative = inhibition, actives largely listed as inhibitors. 340,000 tested, 0.05% active. ABC-DLBCL IkBa-CBG/CBR reporter, luminescence ratio, 4 h. AID 493014, 2011; active = well fitted inhibition curve with a large enough effect in the signal ratio, with a control signal flat, not every such curve was filed as active; inconclusive = small, poorly fitted or top-dose-only effect, or effect the other way, or a change in a side signal; the % refers to the signal ratio;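 note: potency is the fitted concentration of half-maximal effect; plate controls were basal doxycycline-induced cells for no effect and cells given 10 µM MG132 for full effect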
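TMD8 ABC-DLBCL cells carrying doxycycline-inducible green luciferase fused to IkappaBalpha plus unfused red luciferase were exposed to compounds (up to 46 uM) for 4 hrs at 37C. Activity came from the overlap-corrected green/red luminescence ratio.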
LDHA inh: qHTS assay for inhibitors of human lactate dehydrogenase; purified LDHA, NADH/diaphorase-resazurin fluorescence; stronger effect = lower value; activity change, % (values are at about 110 or 230 µM); 480,000 tested, 0.15% active; in the data active = activity change below about -30%; inconclusive = mostly about -25% to -30%;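 note: plate controls were DMSO wells for no effect and wells without enzyme for full effect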
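Enzyme activity of human lactate dehydrogenase 5 (2 nM; 0.06 mM NADH, 0.2 mM pyruvate, 5 min, RT) is measured via a resazurin/diaphorase fluorescence readout of residual NADH.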
KCNH2 WT inh: qHTS for Inhibitors of KCHN2 3.1: Wildtype qHTS; Voltage-gated inwardly rectifying potassium channel KCNH2 (Homo sapiens), Q12809; U2OS, BacMam KCNH2, thallium flux FluxOr; stronger effect = lower value; activity change, % at 1.84 µM; 340,000 tested, 0.37% active; AID 720551, 2013;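 active = maximum activity change below -70%; inconclusive = maximum activity change between -70% and -50%; inactive = maximum activity change above -50%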; note: % is set by controls: 0 for no effect and ±100 for the full control effect
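U2OS cells were transduced with wild-type KCNH2 virus (2.03 x 10^8 / mL) for 4 h at room temperature, then cultured overnight at 37 C. Thallium flux was read with FluxOr dye. Rate constants were normalized to DMSO controls.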
12-LOX inh: Primary qHTS assay for inhibitors of human arachidonate 12S-lipoxygenase (ALOX12): Round 2; Polyunsaturated fatty acid lipoxygenase ALOX12 (Homo sapiens), P18054; purified 12hLO, xylenol orange hydroperoxide absorbance; Potency, µM (top dose mostly 108 µM), without a hit: top-dose activity change, negative = inhibition, actives largely listed as inhibitors; 580,000 tested, 1.1% active; AID 1671190, 2021; active = well fitted inhibition curve with a large enough effect; inconclusive = small, poorly fitted or top-dose-only effect, or another doubt; inactive = no such curve, though single readings can be large or run the other way; note: potency is the fitted concentration of half-maximal effect; % is set by controls: 0 for no effect and ±100 for the full control effect
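Purified human 12hLO (150 nM final) in 25 mM Hepes, 0.01% Triton X-100, pH 7.0 was preincubated 15 min at room temperature with compound. Then 40 uM arachidonic acid was added, 30 min. Hydroperoxide was read by Fe-XO absorbance ratio 573/405 nm.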
* marks the source's active call; other numbers are inactive results; ? = inconclusive; . = not tested or not shown; [ ] = dose if it differs, or a comment. Rows were chosen to be rich in hits. Some 3% of all compounds tested hit in one or more screens of this group.

SMILES	KCNH2 3.1 inh	ClpP mod	BCR signal inh	LDHA inh	KCNH2 WT inh	12-LOX inh
CC#CCn1cc2c3c(cccc31)[C@H](CC(C)C)N[C@H](C(=O)NCCN1CCOCC1)C2	.	.	.	.	.	48.0%[176 µM]
CCCNc1c(NC(=O)Nc2ccc(CC)cc2)c(=O)oc2ccccc12	.	.	.	-0.1	.	?
Cc1ccc(NS(=O)(=O)c2ccc(Cl)c(C(=O)Nc3ccccc3-c3nc4ccccc4[nH]3)c2)cc1C	-17.1	35.5µM*	?	-4.9	5.9	?
CC(C)C(=O)N1CCN(c2nc3ccccc3o2)CC1	.	.	.	-20.9	.	-3.6%
COc1ccc(CN2CCN(Cc3ccncc3)CC2)c(OC)c1	.	.	.	9.1	.	?
O=C(NC1CCCCCCC1)c1ccccc1O	0.8	28.2µM*	-4.7%	3.5	-8.6	0.0%
COc1ccc(CNC(=O)c2ccc3c(c2)N(C(=O)c2ccc(F)cc2)CC3)c(OC)c1	.	.	.	.	.	4.5%
CCN1C(=O)[C@H]2[C@@H](c3ccc(OC)cc3)N[C@]3(CCCN(Cc4cccn4C)C3=O)[C@H]2C1=O	1.6	1.4%	.	4.5	-4.3	?
NS(=O)(=O)c1ccc(NS(=O)(=O)c2ccc(C3CNC(=O)C3)cc2)cc1 (stereo not given)	7.4	28.2µM*	-0.2%	-3.4	2.7	6.2%
C=C(C)COc1ccc(-c2nc(N)ncc2Oc2ccccc2OC)c(O)c1	-42.4	-1.4%	?	-3.7	-6.8	?
Cc1ccc2c(CN3CCN(S(=O)(=O)c4ccc(Cl)cc4)CC3)cc(=O)oc2c1C	0.8	14.1µM*	-1.2%	-1.5	0.7	0.9%
CCCOc1cc(N(CC)CC)ccc1/C=C(/C#N)c1nc2ccc(C)cc2[nH]1	-42.1	-0.9%	12.8%	3.3	-18.3	?
CC1CCN(CCCC(=O)c2ccc(F)cc2)CC1	.	.	.	.	.	22.0%
O=C(NCC(=O)N(c1cccnc1)C(C(=O)NC1CCCCC1)c1ccccc1F)c1ccco1 (stereo not given)	-192.7*	.	1.2%	-0.4	-149.2*	0.9%
O=C(NCCCOc1cccc(CN2CCCCC2)c1)c1ccc(Cl)c(Cl)c1	-4.1	15.8µM*	?	-10.3	27.6	-26.4%
CCN(c1ccccc1)S(=O)(=O)c1cccc(C(=O)N2CCN(S(=O)(=O)c3ccccc3)CC2)c1	26.9	28.2µM*	-1.0%	-1.6	-4.3	-26.5%
CCCc1sc(C(=O)N2CCCCC2C)cc1Br (stereo not given)	.	.	.	2.1	.	?
Cc1ccc(C(=O)Nn2c(N)c(S(=O)(=O)c3ccc(C)cc3)c3nc4ccccc4nc32)cc1	-11.1	28.2µM*	8.6%	-15.0	0.1	?
COCC(C)NC(=O)c1cccc2c(=O)c(C)c(-c3ccccc3)oc12 (stereo not given)	.	.	.	-4.5	.	?
N#Cc1ccc(CN2CCCCCCNC(=O)[C@@H]3C[C@@H](C(=O)NCCc4cnc[nH]4)C[C@@H]32)cc1	.	.	.	.	.	174.6%
Cc1cc2n(n1)C(c1sccc1C)Nc1ccccc1-2 (stereo not given)	1.5	17.8µM*	?	-0.2	-6.1	-0.1%
CC(C)Cn1c2ccccc2c2cc(C(=O)O)ccc21	2.6	-23.0%	?	-7.8	-3.1	7.1%
N#C/C(=C\c1ccc2ccccc2n1)c1nc2ccccc2s1	.	.	.	7.8	.	?
OC(CNCc1ccco1)Cn1c2ccc(Br)cc2c2cc(Br)ccc21 (stereo not given)	-100.2*	-3.3%	10.0%	-3.2	-97.9*	6.31µM*
CCNc1sc(C(C)=O)c(N)c1C#N	.	.	.	-34.9*	.	3.16µM*
O=C(NCCCN1CCCC1=O)c1cc(-c2ccc(F)cc2)nc2ccccc12	-5.7	8.91µM*	2.0%	-2.9	2.6	-15.9%
Cc1cccc(OCCc2noc(C3CCCN3C(=O)COc3ccccc3)n2)c1 (stereo not given)	.	.	.	.	.	21.9%
O=C(Nc1nnc(COc2ccc(Cl)cc2)s1)c1ccco1	5.7	1.4%	5.3%	-17.6	14.7	44.7µM*
COC(=O)/C(=C/c1ccco1)NC(=O)c1ccccc1	-8.4	-1.3%	7.6%	-6.3	-3.5	-0.8%
